Source: the supplement of paper PMC11732987, “Enantioselective OTUD7B fragment discovery through chemoproteomics screening and high-throughput optimisation” (Communications Chemistry, 2025)

Key:
Assay in all cases: log2 ratio of Biotin-Ahx-Ub-VS probe labelling (fragment/DMSO); higher = less target engagement (more negative = stronger competition), active = hit call of the paper (q ≤ 0.05, log2 ratio ≤ -1)
Conditions in all cases: compound concentration: 200 uM; treatment time: 3 h
USP9X = USP9X (UniProt Q93008)
Method in brief: (§1)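 Labelled DUBs from HEK293T lysate were NeutrAvidin-enriched, digested with LysC and trypsin, and run by diaPASEF LC-MS/MS. Before that, each 495 µg sample in Tris/CHAPS/IGEPAL buffer with protease inhibitors was treated in triplicate with fragment at 200 µM or vehicle for 3 h, then with Biotin-Ahx-Ub-VS at 0.5 µM final for 1 h. Values are average log2 ratios of fragment over vehicle by unpaired t-test, based on global-median-normalised Spectronaut label-free quantities from proteins with ≥2 unique peptides.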

UniProt O00487 = target: UniProt O00487
UniProt O00487, sequence (O00487 whole entry): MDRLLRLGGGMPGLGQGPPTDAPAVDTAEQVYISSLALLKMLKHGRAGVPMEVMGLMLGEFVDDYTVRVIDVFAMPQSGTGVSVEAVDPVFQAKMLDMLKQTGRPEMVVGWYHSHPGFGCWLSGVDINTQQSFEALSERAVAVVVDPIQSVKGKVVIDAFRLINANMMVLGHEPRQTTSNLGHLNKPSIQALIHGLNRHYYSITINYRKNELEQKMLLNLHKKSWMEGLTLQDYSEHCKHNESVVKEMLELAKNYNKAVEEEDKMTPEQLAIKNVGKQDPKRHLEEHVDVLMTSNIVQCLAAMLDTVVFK
Method in brief: as §1

UniProt O00507 = target: UniProt O00507
UniProt O00507, sequence (O00507 whole entry): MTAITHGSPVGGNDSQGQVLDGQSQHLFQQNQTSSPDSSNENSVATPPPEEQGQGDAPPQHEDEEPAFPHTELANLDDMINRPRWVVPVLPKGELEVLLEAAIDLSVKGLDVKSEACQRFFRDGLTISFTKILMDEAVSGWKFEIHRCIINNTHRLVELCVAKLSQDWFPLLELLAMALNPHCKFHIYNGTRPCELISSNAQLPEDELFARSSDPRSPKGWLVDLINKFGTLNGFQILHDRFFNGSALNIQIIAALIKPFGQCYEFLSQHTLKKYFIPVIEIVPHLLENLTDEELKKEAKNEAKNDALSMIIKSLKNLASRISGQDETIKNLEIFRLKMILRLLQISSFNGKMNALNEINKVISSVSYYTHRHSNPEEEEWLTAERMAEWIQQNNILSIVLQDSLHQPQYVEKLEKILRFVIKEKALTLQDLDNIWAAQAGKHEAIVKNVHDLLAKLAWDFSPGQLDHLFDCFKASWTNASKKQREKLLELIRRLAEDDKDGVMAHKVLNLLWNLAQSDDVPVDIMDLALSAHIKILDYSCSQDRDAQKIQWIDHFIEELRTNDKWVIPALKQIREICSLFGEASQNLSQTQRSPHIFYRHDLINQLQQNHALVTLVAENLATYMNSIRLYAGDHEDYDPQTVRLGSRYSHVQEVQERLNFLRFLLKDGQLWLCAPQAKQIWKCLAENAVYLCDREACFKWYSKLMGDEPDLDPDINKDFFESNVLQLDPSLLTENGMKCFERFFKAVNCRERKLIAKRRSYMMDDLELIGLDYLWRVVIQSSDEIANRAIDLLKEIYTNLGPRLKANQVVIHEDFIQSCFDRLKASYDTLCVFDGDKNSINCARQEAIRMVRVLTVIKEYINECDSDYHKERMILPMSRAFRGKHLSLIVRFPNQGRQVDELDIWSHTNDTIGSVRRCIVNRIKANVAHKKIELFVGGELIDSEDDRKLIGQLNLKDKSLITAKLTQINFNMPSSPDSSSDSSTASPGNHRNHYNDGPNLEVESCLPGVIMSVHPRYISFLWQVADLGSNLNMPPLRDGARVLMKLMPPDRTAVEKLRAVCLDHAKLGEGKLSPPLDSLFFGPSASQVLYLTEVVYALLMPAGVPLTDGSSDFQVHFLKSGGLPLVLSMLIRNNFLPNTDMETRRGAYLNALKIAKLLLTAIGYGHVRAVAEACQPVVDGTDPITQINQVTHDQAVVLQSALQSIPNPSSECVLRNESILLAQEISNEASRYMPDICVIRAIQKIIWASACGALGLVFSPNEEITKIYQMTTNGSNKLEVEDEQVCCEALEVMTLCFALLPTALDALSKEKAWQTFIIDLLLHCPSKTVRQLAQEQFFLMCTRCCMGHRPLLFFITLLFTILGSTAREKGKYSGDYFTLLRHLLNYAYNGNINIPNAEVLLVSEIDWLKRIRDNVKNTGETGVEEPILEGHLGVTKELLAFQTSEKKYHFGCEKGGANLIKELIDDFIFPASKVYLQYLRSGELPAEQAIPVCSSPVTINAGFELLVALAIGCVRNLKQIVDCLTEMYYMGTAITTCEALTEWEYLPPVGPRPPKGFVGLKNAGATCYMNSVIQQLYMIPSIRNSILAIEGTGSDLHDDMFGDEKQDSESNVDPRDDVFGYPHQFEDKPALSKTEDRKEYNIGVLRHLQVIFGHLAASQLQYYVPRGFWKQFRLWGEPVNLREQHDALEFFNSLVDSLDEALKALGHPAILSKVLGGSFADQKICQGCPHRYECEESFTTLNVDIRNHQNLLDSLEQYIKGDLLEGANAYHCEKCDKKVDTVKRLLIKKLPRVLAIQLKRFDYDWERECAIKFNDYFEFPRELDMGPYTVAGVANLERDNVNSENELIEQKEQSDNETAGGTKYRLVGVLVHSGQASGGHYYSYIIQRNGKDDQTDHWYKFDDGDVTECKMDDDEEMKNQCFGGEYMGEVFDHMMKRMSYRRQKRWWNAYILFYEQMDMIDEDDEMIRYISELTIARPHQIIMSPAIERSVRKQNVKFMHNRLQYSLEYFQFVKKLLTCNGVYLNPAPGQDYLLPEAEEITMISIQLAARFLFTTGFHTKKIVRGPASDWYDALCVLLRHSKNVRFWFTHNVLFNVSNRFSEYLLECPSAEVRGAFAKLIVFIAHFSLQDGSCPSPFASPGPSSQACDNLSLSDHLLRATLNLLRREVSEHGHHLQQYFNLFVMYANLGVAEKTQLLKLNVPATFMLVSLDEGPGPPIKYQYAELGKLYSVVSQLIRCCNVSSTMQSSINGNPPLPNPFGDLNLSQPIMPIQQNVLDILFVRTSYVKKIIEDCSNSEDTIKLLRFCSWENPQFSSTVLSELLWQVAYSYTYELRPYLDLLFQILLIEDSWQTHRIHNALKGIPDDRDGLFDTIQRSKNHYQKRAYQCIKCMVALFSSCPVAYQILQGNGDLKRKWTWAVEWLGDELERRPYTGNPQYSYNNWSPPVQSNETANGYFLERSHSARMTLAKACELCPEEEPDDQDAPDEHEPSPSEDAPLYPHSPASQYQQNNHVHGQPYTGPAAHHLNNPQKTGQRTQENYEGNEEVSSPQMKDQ
Method in brief: as §1

UniProt P51784 = target: UniProt P51784
UniProt P51784, sequence (P51784 whole entry): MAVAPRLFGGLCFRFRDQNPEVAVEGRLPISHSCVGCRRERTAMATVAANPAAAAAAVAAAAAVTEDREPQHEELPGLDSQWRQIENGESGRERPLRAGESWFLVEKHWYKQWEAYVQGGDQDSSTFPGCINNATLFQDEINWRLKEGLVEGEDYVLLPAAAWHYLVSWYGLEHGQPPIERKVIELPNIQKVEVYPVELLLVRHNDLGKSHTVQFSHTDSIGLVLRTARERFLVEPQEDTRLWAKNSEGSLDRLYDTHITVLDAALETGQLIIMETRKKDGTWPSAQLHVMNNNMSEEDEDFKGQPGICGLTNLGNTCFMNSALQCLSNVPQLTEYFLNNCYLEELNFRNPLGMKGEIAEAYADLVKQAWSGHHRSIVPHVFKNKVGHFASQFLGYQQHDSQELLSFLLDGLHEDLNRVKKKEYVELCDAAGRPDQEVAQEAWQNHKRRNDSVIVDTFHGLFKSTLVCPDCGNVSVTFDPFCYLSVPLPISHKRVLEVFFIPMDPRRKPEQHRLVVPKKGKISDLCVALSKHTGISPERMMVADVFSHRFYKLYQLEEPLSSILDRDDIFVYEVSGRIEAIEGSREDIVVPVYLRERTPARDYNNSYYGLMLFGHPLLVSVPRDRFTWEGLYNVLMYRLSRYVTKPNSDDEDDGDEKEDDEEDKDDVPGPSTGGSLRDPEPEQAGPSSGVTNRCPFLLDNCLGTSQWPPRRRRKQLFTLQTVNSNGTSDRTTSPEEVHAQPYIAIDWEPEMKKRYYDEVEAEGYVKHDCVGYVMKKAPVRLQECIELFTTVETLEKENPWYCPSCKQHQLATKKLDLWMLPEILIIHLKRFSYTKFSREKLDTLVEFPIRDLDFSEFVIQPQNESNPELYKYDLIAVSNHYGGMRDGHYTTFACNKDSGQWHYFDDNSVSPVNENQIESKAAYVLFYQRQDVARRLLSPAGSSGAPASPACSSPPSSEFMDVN
Method in brief: as §1

UniProt Q5T2D3 = target: T1, UniProt Q5T2D3
T1 sequence (whole entry): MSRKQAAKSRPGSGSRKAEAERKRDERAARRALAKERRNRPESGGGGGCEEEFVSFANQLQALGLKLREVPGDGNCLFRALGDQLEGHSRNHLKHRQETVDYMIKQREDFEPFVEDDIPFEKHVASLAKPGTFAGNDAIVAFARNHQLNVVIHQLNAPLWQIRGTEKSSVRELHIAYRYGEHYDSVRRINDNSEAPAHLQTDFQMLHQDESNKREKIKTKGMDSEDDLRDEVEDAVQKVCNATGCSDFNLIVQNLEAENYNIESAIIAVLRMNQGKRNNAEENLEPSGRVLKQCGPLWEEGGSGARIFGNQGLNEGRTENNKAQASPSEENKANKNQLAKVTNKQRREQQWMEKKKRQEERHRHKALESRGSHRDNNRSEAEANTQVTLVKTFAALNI
Method in brief: as §1

UniProt Q8TE49 = target: T2, UniProt Q8TE49
T2 sequence (whole entry): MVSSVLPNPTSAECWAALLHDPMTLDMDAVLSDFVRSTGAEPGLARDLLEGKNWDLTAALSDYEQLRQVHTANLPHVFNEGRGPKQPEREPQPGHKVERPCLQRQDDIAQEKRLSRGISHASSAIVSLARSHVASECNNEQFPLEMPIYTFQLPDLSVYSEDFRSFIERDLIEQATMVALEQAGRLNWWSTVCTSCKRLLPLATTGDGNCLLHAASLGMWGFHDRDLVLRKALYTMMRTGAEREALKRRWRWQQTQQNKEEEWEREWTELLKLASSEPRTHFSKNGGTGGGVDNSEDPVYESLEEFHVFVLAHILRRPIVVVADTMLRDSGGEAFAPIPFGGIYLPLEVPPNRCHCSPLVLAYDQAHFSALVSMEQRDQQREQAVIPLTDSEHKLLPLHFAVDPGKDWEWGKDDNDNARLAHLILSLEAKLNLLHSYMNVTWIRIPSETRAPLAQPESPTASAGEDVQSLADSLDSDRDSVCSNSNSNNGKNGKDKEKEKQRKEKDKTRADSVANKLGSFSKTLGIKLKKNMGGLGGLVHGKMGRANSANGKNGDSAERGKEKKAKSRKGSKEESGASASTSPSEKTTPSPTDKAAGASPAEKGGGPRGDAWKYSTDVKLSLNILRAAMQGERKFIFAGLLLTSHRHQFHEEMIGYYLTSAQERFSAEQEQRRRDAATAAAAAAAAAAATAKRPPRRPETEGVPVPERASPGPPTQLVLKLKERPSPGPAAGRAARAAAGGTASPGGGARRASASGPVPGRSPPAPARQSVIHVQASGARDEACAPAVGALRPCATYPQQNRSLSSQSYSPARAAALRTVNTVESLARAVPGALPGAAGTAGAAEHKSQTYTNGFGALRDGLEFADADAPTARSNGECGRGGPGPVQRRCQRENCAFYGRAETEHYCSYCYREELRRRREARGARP
Method in brief: as §1

UniProt Q9P2H5 = target: T3, UniProt Q9P2H5
T3 sequence (whole entry): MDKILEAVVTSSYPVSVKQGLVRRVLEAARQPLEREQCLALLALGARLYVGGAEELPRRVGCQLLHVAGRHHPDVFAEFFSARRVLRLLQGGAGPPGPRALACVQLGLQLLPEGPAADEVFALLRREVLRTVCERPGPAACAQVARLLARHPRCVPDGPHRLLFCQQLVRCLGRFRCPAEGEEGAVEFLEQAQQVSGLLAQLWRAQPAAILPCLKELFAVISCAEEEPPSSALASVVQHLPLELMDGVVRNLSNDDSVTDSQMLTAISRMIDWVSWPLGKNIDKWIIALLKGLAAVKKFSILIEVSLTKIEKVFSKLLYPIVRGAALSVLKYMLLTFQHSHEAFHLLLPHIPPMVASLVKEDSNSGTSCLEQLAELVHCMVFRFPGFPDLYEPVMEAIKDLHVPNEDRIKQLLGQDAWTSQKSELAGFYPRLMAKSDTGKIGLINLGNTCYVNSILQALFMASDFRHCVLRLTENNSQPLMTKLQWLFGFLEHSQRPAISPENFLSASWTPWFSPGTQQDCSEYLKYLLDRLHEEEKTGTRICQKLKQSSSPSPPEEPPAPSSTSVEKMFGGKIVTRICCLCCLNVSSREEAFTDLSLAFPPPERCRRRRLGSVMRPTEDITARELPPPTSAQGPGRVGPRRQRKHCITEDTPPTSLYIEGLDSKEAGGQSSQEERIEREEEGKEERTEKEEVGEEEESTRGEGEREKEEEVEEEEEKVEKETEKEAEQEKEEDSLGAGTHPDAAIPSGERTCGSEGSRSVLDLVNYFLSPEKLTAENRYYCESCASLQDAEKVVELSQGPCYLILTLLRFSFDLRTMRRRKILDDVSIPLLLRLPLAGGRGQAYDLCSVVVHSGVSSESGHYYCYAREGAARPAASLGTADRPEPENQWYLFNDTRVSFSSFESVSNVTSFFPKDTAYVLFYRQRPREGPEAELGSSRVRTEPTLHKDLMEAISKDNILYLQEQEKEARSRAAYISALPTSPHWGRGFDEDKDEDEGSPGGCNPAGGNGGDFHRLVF
Method in brief: as §1

UniProt Q9UGI0 = target: T4, UniProt Q9UGI0
T4 sequence (whole entry): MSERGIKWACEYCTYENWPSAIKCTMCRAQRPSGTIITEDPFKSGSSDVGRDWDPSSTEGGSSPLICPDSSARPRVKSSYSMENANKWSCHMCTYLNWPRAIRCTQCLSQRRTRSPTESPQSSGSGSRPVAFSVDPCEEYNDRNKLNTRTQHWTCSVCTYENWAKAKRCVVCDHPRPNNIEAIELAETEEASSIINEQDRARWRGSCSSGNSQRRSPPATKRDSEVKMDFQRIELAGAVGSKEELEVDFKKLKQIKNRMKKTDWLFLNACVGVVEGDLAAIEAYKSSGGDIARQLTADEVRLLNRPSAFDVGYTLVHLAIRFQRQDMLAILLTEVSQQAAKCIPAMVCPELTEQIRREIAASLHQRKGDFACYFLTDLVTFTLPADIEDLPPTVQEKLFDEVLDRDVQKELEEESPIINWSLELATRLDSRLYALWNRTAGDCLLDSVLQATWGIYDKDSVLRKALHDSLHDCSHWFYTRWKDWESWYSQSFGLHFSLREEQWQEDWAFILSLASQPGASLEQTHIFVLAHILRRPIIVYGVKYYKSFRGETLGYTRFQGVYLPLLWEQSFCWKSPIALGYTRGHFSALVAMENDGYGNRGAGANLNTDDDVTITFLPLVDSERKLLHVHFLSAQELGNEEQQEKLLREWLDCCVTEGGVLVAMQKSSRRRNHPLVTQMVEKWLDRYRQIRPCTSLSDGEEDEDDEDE
Method in brief: as §1

YOD1 = target: T5, YOD1 (UniProt Q5VVQ6)
T5 sequence (whole entry): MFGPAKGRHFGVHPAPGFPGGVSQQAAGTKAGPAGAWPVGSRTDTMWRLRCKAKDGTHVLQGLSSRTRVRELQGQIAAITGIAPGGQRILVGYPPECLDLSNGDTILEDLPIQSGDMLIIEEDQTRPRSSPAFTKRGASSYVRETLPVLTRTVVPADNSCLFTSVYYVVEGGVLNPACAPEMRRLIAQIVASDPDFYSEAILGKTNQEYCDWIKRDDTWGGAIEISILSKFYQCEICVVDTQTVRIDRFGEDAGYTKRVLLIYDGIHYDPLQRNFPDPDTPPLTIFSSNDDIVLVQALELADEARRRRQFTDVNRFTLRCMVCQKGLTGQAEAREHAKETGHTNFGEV
Method in brief: as §1

Measured: log2 ratio of Biotin-Ahx-Ub-VS probe labelling

CN1C(=O)c2ccc(NC(=O)CCl)cc2C1=O
inactive: USP9X -0.202 | UniProt O00487 0.0214 | UniProt O00507 -0.092 | UniProt P51784 -0.0657 | UniProt Q5T2D3 -0.265 | UniProt Q9P2H5 -0.23 | UniProt Q9UGI0 -0.559 | YOD1 -0.0267
active: UniProt Q8TE49 -1.43
